Where “and” joins values, the source holds several entries; their conditions need not be identical. Identical values can stand only once. Inconclusive results are not listed. Entries that show only a call come without a potency. Some compounds were tested as several samples or in several runs, with calls that do not always agree. Calls of active or inactive are those of the source. Unless noted, calls come from the whole dose curve; as a rule, active = well fitted curve in the direction sought with a large enough effect in the repeat runs; inconclusive = weak or mixed curves; inactive = no such curve, though single readings can be large; an effect the other way counts as inactive or inconclusive.
Tests used:
[1] = qHTS assay for small molecule agonists of the p53 signaling pathway (AID 651631; calls by dose curve; note: nearly all actives have a fitted effect of over 15% in size; note: potency is the fitted concentration of half-maximal effect)
Summary of the method: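 HCT-116 p53RE-bla reporter line, 16 h compound treatment at 37 °C, then fluorescence after 2 h with B/G FRET substrate.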

[2] = qHTS assay for small molecules that induce genotoxicity in human embryonic kidney cells expressing luciferase-tagged ATAD5 (AID 651632); note: nearly all actives have a fitted effect of over 15% in size
Summary of the method: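 Quantitative HTS in HEK293T expressing luciferase-tagged ATAD5, whose levels rise upon DNA damage. Exposure ran 16 hr at 37C and 5% CO2, with luminescence read 30 min after Amplite addition at room temperature.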

[3] = qHTS assay for small molecule agonists of the p53 signaling pathway - cell viability (AID 651633; calls by dose curve; note: nearly all actives have a fitted effect of over 30% in size; note: potency is the fitted concentration of half-maximal effect)
Summary of the method: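 p53RE-bla cells, seeded at 4,000 per well and rested 5 h at 37 C/5% CO2, received compounds in DMSO for 16 h at 37 C. CellTiter-Glo was then added, and luminescence was read after 30 min at room temperature to gauge cytotoxicity.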

[4] = qHTS assay for small molecules that induce genotoxicity in human embryonic kidney cells expressing luciferase-tagged ATAD5 - cell viability (AID 651634; calls by dose curve; note: nearly all actives have a fitted effect of over 25% in size; note: potency is the fitted concentration of half-maximal effect)
Summary of the method: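 After 15.5 hr incubation with compound at 37C, 5% CO2, HEK293T ATAD5-luciferase cells received CellTiter-Fluor reagent; fluorescence intensity was quantified following 30 min at 37C.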

[5] = qHTS assay for small molecule disruptors of the mitochondrial membrane potential (AID 720635); note: potency is the fitted concentration of half-maximal effect
Summary of the method: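 HepG2 cells (2,000/well) attached overnight at 37C, then took compound for 1 hr at 37C, 5% CO2. Mito-MPS dye was added for 30 min; fluorescence was read at 490/535 nm (monomers) and 540/590 nm (aggregates).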

[6] = qHTS assay to test for compound auto fluorescence at 590 nm (red) in HepG2 cells (AID 720674)
Summary of the method: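 Rose Bengal sodium served as the red fluorophore standard. HepG2 monolayers (overnight attachment, MEM with 10% FBS) were exposed to test compounds for 1 hr at 37 C and read at Ex 540/Em 590 nm.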

[7] = qHTS assay to test for compound auto fluorescence at 535 nm (green) in HepG2 cells (AID 720675); note: potency is the fitted concentration of half-maximal effect
[8] = qHTS assay to test for compound auto fluorescence at 460 nm (blue) in HEK293 cells (AID 720678); note: potency is the fitted concentration of half-maximal effect
Summary of the method: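 After cell attachment (4-5 hr, 37C), compounds were pinned onto HEK293 monolayers in 10% dialyzed FBS medium. The blue channel (405/460 nm) was read following overnight culture. Equivalency was calculated against triamterene.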

[9] = qHTS assay to test for compound auto fluorescence at 590 nm (red) in HEK293 cells (AID 720679)
Summary of the method: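 Plates of HEK293 cells (10% dialyzed FBS) are treated with 23 nL compound or DMSO vehicle after a 4-5 hr attachment period, incubated overnight at 37C, and read for red fluorescence at 540/590nm.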

[10] = qHTS assay to test for compound auto fluorescence at 535 nm (green) in HEK293 cells (AID 720680); note: potency is the fitted concentration of half-maximal effect
[11] = qHTS assay to test for compound auto fluorescence at 460 nm (blue) in HEK293 cell free culture (AID 720681); note: potency is the fitted concentration of half-maximal effect
Summary of the method: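 Test compounds were pinned into cell-free culture medium (DMEM with 10% FBS) and fluorescence was read directly at Ex/Em 405/460 nm. Signals were expressed as fluorescence equivalents of triamterene, with DMSO vehicle as control.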

[12] = qHTS assay to test for compound auto fluorescence at 535 nm (green) in HEK293 cell free culture (AID 720682); note: potency is the fitted concentration of half-maximal effect
Summary of the method: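 Steps: dispense DMEM/10% FBS into empty wells; pin in compound or DMSO; measure fluorescence at 485/535 nm. Values are fluorescein equivalents.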

[13] = qHTS assay to test for compound auto fluorescence at 590 nm (red) in HEK293 cell free culture (AID 720683)
Summary of the method: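 Tox21 10K library compounds were pinned into cell-free DMEM with 10% FBS and fluorescence was read at excitation 540 nm. Activity is expressed as Rose Bengal sodium equivalency.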

[14] = qHTS assay to test for compound auto fluorescence at 590 nm (red) in HepG2 cell free culture (AID 720684)
Summary of the method: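 Ex 540 / Em 590 nm read of compound in cell-free MEM (10% FBS). Rose Bengal sodium reference.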

[15] = qHTS assay to test for compound auto fluorescence at 460 nm (blue) in HepG2 cell free culture (AID 720685); note: potency is the fitted concentration of half-maximal effect
Summary of the method: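 Cell-free plates of MEM plus 10% FBS received 23 nL compound or DMSO vehicle; blue-channel (405/460 nm) intensity scored against triamterene as reference fluorophore.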

[16] = qHTS assay to test for compound auto fluorescence at 535 nm (green) in HepG2 cell free culture (AID 720686); note: potency is the fitted concentration of half-maximal effect
[17] = qHTS assay to test for compound auto fluorescence at 460 nm (blue) in HepG2 cells (AID 720687); note: potency is the fitted concentration of half-maximal effect
Summary of the method: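 Cells (2,000/well in MEM with 10% FBS) attached overnight at 37 C, then were exposed to compound or DMSO for 1 hr at 37 C, 5% CO2. Fluorescence read at Ex/Em 405/460 nm, expressed as triamterene-equivalent signal.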

[18] = qHTS assay for small molecule disruptors of the mitochondrial membrane potential - cell viability (AID 720634; calls by dose curve; note: nearly all actives have a fitted effect of over 20% in size; note: potency is the fitted concentration of half-maximal effect)
Summary of the method: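 ATP-based luminescent viability readout (CellTiter-Glo, 30 min, room temperature) in HepG2 cells multiplexed with the m-MPI membrane potential dye; compound exposure lasted 1 hr at 37 C.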

[19] = biological target: Glucocorticoid receptor (Homo sapiens) (UniProt P04150); experiment: qHTS assay to identify small molecule antagonists of the glucocorticoid receptor (GR) signaling pathway (AID 720692; active = well fitted inhibition curve with a large enough effect in the signal ratio in the repeat runs, not every such curve was filed as active; the % refers to the signal ratio; note: potency is the fitted concentration of half-maximal effect)
Chain of Glucocorticoid receptor (Homo sapiens) (P04150 whole entry, looked up): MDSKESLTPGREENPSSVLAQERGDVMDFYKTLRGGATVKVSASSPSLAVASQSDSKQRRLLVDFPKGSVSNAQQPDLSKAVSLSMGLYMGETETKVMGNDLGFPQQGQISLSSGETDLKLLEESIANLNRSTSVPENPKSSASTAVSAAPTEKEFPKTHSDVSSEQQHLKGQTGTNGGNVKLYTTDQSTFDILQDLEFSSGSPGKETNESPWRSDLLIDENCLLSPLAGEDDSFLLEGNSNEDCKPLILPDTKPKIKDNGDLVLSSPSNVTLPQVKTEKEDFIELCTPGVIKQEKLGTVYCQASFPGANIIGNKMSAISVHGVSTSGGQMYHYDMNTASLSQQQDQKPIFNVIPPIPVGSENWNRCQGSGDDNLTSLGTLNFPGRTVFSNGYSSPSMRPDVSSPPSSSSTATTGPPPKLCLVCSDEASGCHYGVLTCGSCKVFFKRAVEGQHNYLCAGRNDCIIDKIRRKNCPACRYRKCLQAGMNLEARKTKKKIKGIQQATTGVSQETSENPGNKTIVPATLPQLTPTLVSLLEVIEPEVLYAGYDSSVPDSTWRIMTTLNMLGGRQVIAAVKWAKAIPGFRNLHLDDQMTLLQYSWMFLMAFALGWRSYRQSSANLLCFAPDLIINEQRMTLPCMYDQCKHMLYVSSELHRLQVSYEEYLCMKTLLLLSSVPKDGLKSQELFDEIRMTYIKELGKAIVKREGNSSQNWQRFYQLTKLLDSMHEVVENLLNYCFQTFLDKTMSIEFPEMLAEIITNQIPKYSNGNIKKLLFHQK
Summary of the method: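 Quantitative HTS in antagonist format: HeLa cells expressing endogenous GR and a stably integrated GRE-bla reporter, stimulated with 5 nM dexamethasone (final) alongside test compounds for 18 h.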

[20] = biological target: Glucocorticoid receptor (Homo sapiens) (UniProt P04150); experiment: qHTS assay to identify small molecule agonists of the glucocorticoid receptor (GR) signaling pathway (AID 720691; active = well fitted activation curve with a large enough effect in the signal ratio in the repeat runs, not every such curve was filed as active; the % refers to the signal ratio; note: potency is the fitted concentration of half-maximal effect); conditions: GR-bla HeLa, beta-lactamase reporter ratio, 18 h; activation: at 62.4 µM (top of the series)
Summary of the method: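 Cells: GR-bla HeLa, endogenous GR with stably integrated GRE-beta-lactamase reporter. Treatment 18 h, 37 C, compounds delivered in DMSO. Detection via LiveBLAzer B/G FRET substrate, 2 h RT, fluorescence intensity.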
Tags give direction and shape of the fitted curve or compound fluorescence and quenching.

Structure (SMILES)	Potency [1]	Potency [2]	Potency [3]	Potency [4]	Potency [5]	Potency [6]	Potency [7]	Potency [8]	Potency [9]	Potency [10]	Potency [11]	Potency [12]	Potency [13]	Potency [14]	Potency [15]	Potency [16]	Potency [17]	Potency [18]	Potency [19]	Potency [20]
COc1cc(C=C2CCC/C(=C\c3ccc(O)c(OC)c3)C2=O)ccc1O	11.9 µM (active)	inactive	16.8 µM (active)	23.7 µM (active)	4.95 µM (active)	inactive	inactive	inactive	inactive	inactive	inactive	inactive	inactive	inactive	inactive	inactive	inactive	–	–	–
CC(C)c1cccc(C(C)C)c1N1C(=O)c2ccc(O)cc2C1=O	1.54 µM (active)	inactive	–	inactive	1.22 µM (active)	inactive	inactive	39.8 µM [fluorescent] (active)	inactive	–	35.5 µM (active)	–	inactive	inactive	39.8 µM [fluorescent] (active)	inactive	35.5 µM [fluorescent] (active)	9.69 µM (active)	38.9 µM (active)	–
Nc1ccc2cc3ccc(N)cc3nc2c1	3.35 µM (active) and 3.06 µM (active)	inactive	inactive	–	2.66 µM (active) and 1.22 µM (active)	inactive	12.6 µM (active)	12.6 µM [fluorescent] (active)	inactive	11.2 µM [fluorescent] (active)	11.2 µM (active)	11.2 µM [fluorescent] (active)	inactive	inactive	11.2 µM [fluorescent] (active)	11.2 µM [fluorescent] (active) and 7.08 µM [fluorescent] (active)	12.6 µM [fluorescent] (active)	inactive	–	6.16 µM (active)
C=CCCCCCCC=C	inactive	–	inactive	inactive	inactive	inactive	inactive	inactive	inactive	inactive	inactive	inactive	inactive	inactive	inactive	inactive	inactive	inactive	–	–
CC(C)(c1cc(Br)c(OCCO)c(Br)c1)c1cc(Br)c(OCCO)c(Br)c1	–	inactive	47.5 µM (active)	37.7 µM (active)	5.97 µM (active)	inactive	inactive	inactive	inactive	inactive	inactive	inactive	inactive	inactive	inactive	inactive	inactive	inactive	–	–
CN(C)CCCN1c2ccccc2Sc2ccc(C(F)(F)F)cc21	11.9 µM (active)	inactive	29.8 µM (active)	–	–	inactive	inactive	inactive	inactive	inactive	inactive	inactive	inactive	inactive	inactive	inactive	inactive	–	–	inactive
CC1CCCNC1 (stereo not drawn)	inactive	inactive	inactive	inactive	–	inactive	–	inactive	inactive	inactive	inactive	inactive	inactive	inactive	inactive	inactive	inactive	inactive	inactive	inactive
O=C(O)CC(=O)O	inactive	inactive	inactive	inactive	–	inactive	inactive	inactive	inactive	–	inactive	inactive	inactive	inactive	inactive	inactive	–	inactive	–	inactive
CCCCCCOc1ccc(O)cc1	24.3 µM (active)	–	inactive	inactive	12.2 µM (active)	inactive	inactive	–	inactive	inactive	inactive	–	inactive	inactive	inactive	inactive	inactive	–	–	–
CC(COC(=O)c1ccccc1)OC(=O)c1ccccc1 (stereo not drawn)	inactive	inactive	inactive	inactive	–	inactive	inactive	–	inactive	inactive	inactive	inactive	inactive	inactive	inactive	inactive	inactive	inactive	–	–
CCc1cccc(C)c1	inactive	inactive	inactive	inactive	–	inactive	–	inactive	inactive	inactive	inactive	inactive	inactive	inactive	inactive	inactive	inactive	inactive	inactive	inactive
CCOC(=O)C1=C(C)NC(C)=C(C(=O)OCC)C1c1ccccc1/C=C/C(=O)OC(C)(C)C	29.8 µM (active)	inactive	29.8 µM (active)	–	10.6 µM (active)	inactive	inactive	–	inactive	inactive	inactive	inactive	inactive	inactive	inactive	inactive	inactive	–	–	–
CC(C)(c1cc(Br)c(O)c(Br)c1)c1cc(Br)c(O)c(Br)c1	48.4 µM (active) and 41 µM (active)	inactive	60.9 µM (active) and 24.3 µM (active) and 23 µM (active)	–	4.84 µM (active) and 7.67 µM (active) and 1.83 µM (active)	inactive	inactive	–	inactive	inactive	inactive	–	inactive	inactive	inactive	inactive	inactive	inactive and 60.9 µM (active)	–	–

From PubChem BioAssay (Tox21)
